From PubChem BioAssay AID652010 (The Scripps Research Institute Molecular Screening Center, 2013) come the findings set out here.

SMILES strings stand for the structures. Among all 370,000 compounds or so, about 4,100 (1.1%) were called active.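 The calls were made as follows: active = inhibition above the mean over all tested compounds plus 3 SD (cut at about 3.6% in these data); inactive = the rest.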 The list comes from a sample in which actives are over-represented; it also holds similar structures and randomly drawn compounds.

The experiment in a line: relief of DAX-1 repression of SF-1 activity – cell-based, luminescence, SF-1 (NR5A1), full-length DAX-1, primary screen (AID 652010).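 Also: 0% = DAX-1 cells with DMSO and 100% = cells lacking DAX-1 with DMSO.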 To be noted: HEK293T StAR-luciferase reporter, SF-1/DAX-1 repression relief; at 6.8 µM; stronger effect = higher value.
Consider `O=C(Nc1ccc(-n2ccnc2P(=O)(O)c2ccccc2)cc1)c1ccccc1Br`, for which the inhibition – broadly, the drop in the measured response relative to a control, in per cent – is 0.24% (inactive). As to `COc1ccc(/C=C2\CC3(OC(C)=O)CCCN2C3)cc1` (configuration not stated), the inhibition is 1.13% (inactive). On to `CCOC(=O)c1cccc(NC(=O)CN(C)S(=O)(=O)c2ccc(-c3cocn3)s2)c1`, for which the inhibition is -0.38% (inactive). Then `O=C1NC(Nc2nc3ccccc3s2)(C(F)(F)F)C(=O)N1C1CCCCC1` (configuration not stated), with -1.98% (inactive); and `COC(C(=O)Nc1ccc(S(=O)(=O)Nc2ccc(C)c(C)c2)cc1)c1ccccc1` (configuration not stated), with -1.03% (inactive).

On to `Cc1ccnc(NC(=O)CCCOc2ccccc2)c1`, for which the inhibition was 0.57% (inactive). As to `COC(=O)c1ccccc1Oc1c(F)c(F)nc(N2CCOCC2)c1F`, the inhibition was 0.02% (inactive). Turning to `CC(=O)Nc1cccc(-c2csc(Nc3cccc(C)n3)n2)c1`, the inhibition is 4.69% (active). With `O=C(NC(=S)Nc1ccc(Br)cc1F)C1CCCCC1`, the inhibition was 3.34% (inactive). Then `Cc1ccc(S(=O)Cc2ccc(C(=O)N3CCN(C4CCCCC4)CC3)o2)cc1` (configuration not stated), with 5.98% (active); and `COc1ccc(N2CCN(CCNS(=O)(=O)c3ccc([N+](=O)[O-])cc3)CC2)cc1`, with -1.45% (inactive).

As to `CC1CCN(C(=O)c2ccc3c(=O)n4c(nc3c2)CCCCC4)CC1`, the inhibition is -0.43% (inactive). As for `COc1ccc(CCNC(=O)COC(=O)Cc2ccccc2F)cc1`, the inhibition is 5.57% (active). As for `COC(=O)[C@@]12CCCCC=C1N(CCc1ccc(Cl)cc1)C(=O)[C@H]2CC(=O)NCc1ccc(OC)c(OC)c1`, the figure is -1.83% (inactive); as for `CCC(C)c1ccc(O)c(/C=N/O)c1` (configuration not stated), 0.8% (inactive). For the compound `Cc1nc(NC(=O)c2ccc3c(c2)OCCO3)ccc1Br`, the inhibition is 12.7% (active). Turning to `CC(OC(=O)CCCOc1ccccc1)C(=O)Nc1ccc(Cl)cn1` (configuration not stated), the inhibition is 3.13% (inactive).

As to `COc1ccc2cc(CCl)c(Cl)nc2c1`, the inhibition is -0.14% (inactive). As for `O=C(NCc1ccc(Cl)cc1)C1CCCN(c2nc3ccccc3o2)C1` (configuration not stated), the figure is 0.95% (inactive); as for `CC(C)(C)c1csc(NC2=NS(=O)(=O)c3ccccc32)n1`, 5.84% (active). With `N#Cc1ccccc1OC[C@@H](O)CN1CCC(C(O)(c2ccccc2)c2ccccc2)CC1`, the inhibition was -0.84% (inactive). Then `CC(=O)NC1(c2ccc(F)cc2)CCN(C(=O)c2c(F)cccc2F)CC1`, with -0.58% (inactive); and `Cc1ccc(-c2nc(-c3cccnc3)sc2CC(=O)Nc2ccc(C)c(Cl)c2)cc1`, with -0.1% (inactive).

In the case of `NC(=O)CSc1nnc(NC(=O)c2ccc3ccccc3c2)s1`, the inhibition was 6.15% (active). For the compound `COC(=O)[C@]12C[C@H](CC(=O)NCc3ccccc3)C(=O)N(Cc3ccccc3)C1=C[C@H](COCc1ccccc1)O[C@@H]2C`, the inhibition was -0.43% (inactive). Then `Cc1cccc(/C(N)=N/OC(=O)c2ccccc2Cl)c1`, with 4.38% (active). For `CN(C(=O)COC(=O)c1cc(=O)[nH]c2ccccc12)C1CCCCC1`, the inhibition is 3.03% (inactive).

Take `CCOC(=O)N1CCN(C(=O)C[C@@H]2C(=O)N(CCc3ccc(Cl)cc3)C3=CCCC[C@]32C(=O)OCC)CC1`: the inhibition is -2.96% (inactive). Regarding `CC(C)(C)c1ccc(S(=O)(=O)NCC2CCN(C(=O)C(=O)c3cc4ccccc4o3)CC2)cc1`, the inhibition was -1.6% (inactive). Take `Cc1c(C=O)n(C)n(-c2ccccc2)c1=O`: the inhibition is 0.3% (inactive). Turning to `O=C(CSc1nnc2n1CCCN2)c1ccccc1`, the inhibition was 0.61% (inactive). Turning to `COC(=O)[C@]12C[C@H](CC(=O)NCc3ccccc3)C(=O)N(CCC3=CCCCC3)C1=C[C@H](C(C)C)O[C@@H]2C1CC1`, the inhibition is -1.17% (inactive). For the compound `S=c1[nH]nc(/C=C/c2ccccc2)o1`, the inhibition was -0.19% (inactive). Consider `CCCCCCN1CCS(=O)(=O)N(Cc2ccc(C(F)(F)F)cc2)C(C(=O)OC)C1` (configuration not stated), for which the inhibition is -0.72% (inactive). On to `COc1ccccc1-c1cc(C(=O)N2CCCCC2)no1`, for which the inhibition is 9.11% (active). Then `Clc1ccccc1-c1cc(COc2ccc3ccccc3c2)no1`, with 0.4% (inactive).

As to `CCc1ccc(CN2C(=O)c3ccccc3C2C(=O)NCC2CCCO2)cc1` (configuration not stated), the inhibition was -0.05% (inactive). For `CC(C)=CCc1c(O)c(CC=C(C)C)c2occ(-c3ccc(O)cc3)c(=O)c2c1O`, the inhibition was 0.21% (inactive). Regarding `COc1ccc(C2=CN(Cc3ccccc3)C(c3ccc(OC)cc3)CC2=O)cc1` (configuration not stated), the inhibition was -1.09% (inactive).

As for `Cc1ccccc1Nc1nc(N)nc(COC(=O)CCC(=O)c2ccc(F)cc2)n1`, the inhibition is 1.74% (inactive). On to `CC(=O)N1CCc2cc(S(=O)(=O)NCCC(=O)N3CCCC3)ccc21`, for which the inhibition was -1.5% (inactive). Turning to `COC(=O)C1CN(CC(C)C)CCS(=O)(=O)N1Cc1ccc(C)cc1` (configuration not stated), the inhibition was -0.97% (inactive).

As to `CC(C)CC(=O)N/C(N)=N/c1nc2ccccc2s1`, the inhibition was 4.37% (active).

Take `COc1cc(/C=C/C(=O)OCC(=O)NCCCc2ccccc2)ccc1O`: the inhibition is -0.2% (inactive).

For `COc1ccc(NC(=O)CN2C(=O)CSc3ccc(S(=O)(=O)N4CCC(C)CC4)cc32)cc1`, the inhibition is -0.14% (inactive). Consider `COc1ccc(NS(=O)(=O)c2ccc(C)c(C(=O)NCC(c3cccs3)N3CCOCC3)c2)cc1` (configuration not stated), for which the inhibition was 1.82% (inactive).

For `C=CCN1C(=O)[C@@H](CC(=O)NCC2CCCCC2)[C@]2(C(=O)OC)CCCCC=C12`, the inhibition is 0.53% (inactive). As to `CC(C)c1cccc(-c2csc(C(O)c3ccccc3)n2)c1` (configuration not stated), the inhibition was 0.06% (inactive). With `COc1cccc(NC(=O)C/C(C)=N/NC(=O)C2CCCCC2)c1`, the inhibition is -0.19% (inactive).

Take `O=c1c2cc([N+](=O)[O-])ccc2nc2n1CCC2`: the inhibition is 0.07% (inactive).

Turning to `N#CCC[C@H]1CC[C@]2(CCCN(Cc3ccc(Cl)cc3)C2)O1`, the inhibition was 0.06% (inactive). On to `COc1ccc2cc(C(=O)C3CCCN(C(=O)c4sc(C)nc4C)C3)ccc2c1` (configuration not stated), for which the inhibition is 0.57% (inactive). As for `COC(=O)c1ccc(CN2C(=O)[C@]3(OCCC=C[C@H]3C)c3c(Br)cccc32)cc1`, the inhibition is 1.3% (inactive). Then `COc1ccc(CCNC(=O)CSc2nc(-c3ccc(OC)c(OC)c3)ccc2C#N)cc1`, with -0.18% (inactive); and `CC(=O)Nc1ccc(S(=O)(=O)Oc2ccc(Br)cc2C(=S)N2CCOCC2)cc1`, with -1.94% (inactive). Turning to `CCC(C)(C)C1CCC(=NNC(=O)c2ccc(Br)o2)CC1` (configuration not stated), the inhibition was 1.82% (inactive). As for `CCCC(=O)C1=C(N(C)c2ccccc2)CC(C)(C)C(C(=O)OC)C1=O` (configuration not stated), the figure is 0.24% (inactive); as for `O=C(c1ccco1)N1CCN(C(=O)c2cc(-c3ccccc3F)no2)CC1`, 0.38% (inactive); as for `CC(Oc1ccccc1[N+](=O)[O-])C(=O)N/N=C/c1ccoc1` (configuration not stated), 6.45% (active).

Turning to `CN1CCN(S(=O)(=O)c2ccc(NC(=O)C3CCCO3)cc2)CC1` (configuration not stated), the inhibition is -0.58% (inactive). As for `O=C(c1cc(-c2ccccc2O)on1)N1CCCC1`, the figure is 6.48% (active); as for `O=C(N[C@H](C(=O)N1CCC[C@H]1C(=O)NCCc1ccccc1Cl)c1ccccc1)c1ccccc1`, -0.28% (inactive).
